ELG1 DNA repair: inhibitors of ELG1-dependent DNA repair in HEK293T cells; HEK293T ELG1-luciferase reporter, luminescence, 16 h; DNA damage induced by 5-fluorouridine; Potency, µM (titrated, usually from 46.1 µM), for inactives: top-dose activity change, negative = inhibition, hits mostly inhibitors; 330,000 compounds, 2.3% hits; also: potency is read from the fitted curve at half-maximal effect; nearly all actives have a fitted effect of over 55% in size
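Luminescence from the luciferase reporter, measured 30 min after ONE-Glo reagent at room temperature, was the read-out. Beforehand, 2,000 cells per well were exposed for 16 hr at 37 °C to 5-fluorouridine together with compound or vehicle.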
Gal4-VP16 FLuc: counter-screen for ROR gamma inhibitors: Gal4-VP16 reporter; Potency, µM (highest dose often 53.6 µM), for the others: top-dose activity, negative = inhibition, usual class: inhibitors; AID 2546; 310,000 compounds, 3.5% hits; Drosophila S2 Gal4-VP16 UAS-luciferase, luminescence, 20 h;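 also: Gal4-VP16 expression switched on by copper sulfate through the metallothionein promoter; potency is read from the fitted curve at half-maximal effect; nearly all actives have a fitted effect of over 50% in size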
TSHR antagonist: antagonists of human thyroid stimulating hormone receptor. P16473. TSHR-expressing cells, TSH-stimulated cAMP HTRF, 2 h; active compounds read low. activity change, negative = inhibition, % at 11.5 µM. 330,000 compounds, 0.2% hits;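 active = activity change below a set negative limit, meaning inhibition stronger than a set level, cut at about -70% in these data; inconclusive = activity change between two set negative limits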
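Freshly harvested TSHR cells receive pin-tooled compound, then EC80 TSH at 4nM final. After 2 hours at 37 deg C, antibody in lysis buffer and cAMP-d2 are added; 30 minutes at ambient temperature precede the HTRF read.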
FBPA coupling cs: inhibits coupling enzyme system, counter-screen for aldolase hits; 290,000 compounds, 0.67% hits; activity change, negative = inhibition, % at 58.2 µM, hits read low; coupling enzyme system counterscreen, AmpLite Red fluorescence; in the data active = activity change below about -30%
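Compounds tested against the coupling enzymes alone at 57.5 uM final; readout was AmpLite Red fluorescence (525/598 nm) after 20 min at RT.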
RORg inh: blocks mouse ROR gamma transcriptional activity. AID 2551. P51450. Drosophila S2 Gal4-RORgamma UAS-luciferase reporter, 20 h. Potency, µM (titrated, usually from 53.6 µM), without a hit: top-dose activity change, negative = inhibition, most hits filed as inhibitors. 310,000 compounds, 5.4% hits; also: potency is read from the fitted curve at half-maximal effect; nearly all actives have a fitted effect of over 60% in size
Target sequence (P51450 whole entry, looked up, the tested form may be a part): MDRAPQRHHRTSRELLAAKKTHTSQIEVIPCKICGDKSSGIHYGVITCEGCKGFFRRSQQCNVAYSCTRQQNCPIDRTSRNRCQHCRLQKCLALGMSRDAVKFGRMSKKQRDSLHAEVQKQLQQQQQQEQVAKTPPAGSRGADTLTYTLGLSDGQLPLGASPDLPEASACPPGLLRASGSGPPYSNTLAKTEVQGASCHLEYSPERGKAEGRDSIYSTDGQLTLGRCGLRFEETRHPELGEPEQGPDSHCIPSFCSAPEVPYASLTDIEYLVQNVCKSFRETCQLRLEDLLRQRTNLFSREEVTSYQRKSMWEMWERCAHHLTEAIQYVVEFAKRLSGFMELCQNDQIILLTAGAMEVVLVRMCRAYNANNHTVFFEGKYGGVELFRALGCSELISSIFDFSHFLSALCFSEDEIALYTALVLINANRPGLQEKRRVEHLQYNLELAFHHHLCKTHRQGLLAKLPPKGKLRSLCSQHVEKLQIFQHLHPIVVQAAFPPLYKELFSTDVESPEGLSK
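A Gal4/UAS one-hybrid system in insect cells: metallothionein-promoter Gal4–ROR gamma fusion plus Photinus luciferase reporter. Copper sulfate 700 uM final, 20 hr ambient incubation, luminescent detection after 10 min with reagent.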
* = called active by the depositor; u = inconclusive; x = no result given; [ ] = another dose, or the depositor's remark. Sampled rows, rich in hits. Any-hit rate of the full collection: about 8%. Unless noted, calls follow the shape of the dose curve; as a rule, active = well fitted curve in the direction sought with a large enough effect; inconclusive = small, poorly fitted or top-dose-only effect, or another doubt; inactive = no such curve, though single readings can be large; an effect the other way counts as inactive or inconclusive. % is scaled to controls: 0 for no effect and ±100 for the full control effect.

SMILES	ELG1 DNA repair	Gal4-VP16 FLuc	TSHR antagonist	FBPA coupling cs	RORg inh
CCOc1cc(NC(=S)Nc2cccc(OC)c2)c(OCC)cc1NC(=O)C(C)C	u	u	6	-4	8.9µM*
CCN(C(=O)CCc1nc(-c2ccc(OC)cc2)no1)c1cc(OC)ccc1OC	16µM*	-1%	-23	-8	0%
CC1CCC(C(C)C)C(OC(=O)COC(=O)c2ccc(N)cc2)C1 (stereo not drawn)	-2%	16µM*	-24	0	32%
CNC(=S)Nc1ccc(Cc2ccncc2)cc1	0%	-5%	-2	2	-22%
CCOC(=O)N1CCN(C(=O)c2cccn3c(=O)c4cc(Cl)ccc4nc23)CC1	-5%	-5%	8	0	4%
O=C1CCC2S/C(=C/Nc3ccc(C(F)(F)F)cc3)C(=O)N12 (stereo not drawn)	u	u	-7	-3	1.3µM*
CN(Cc1ccccc1)C(=S)NC(=O)C1CCCCC1	u	15%	7	5	-3%
O=C(Nc1ccc2nc3n(c(=O)c2c1)CCCCC3)C(=O)N1CCN(c2ccccc2F)CC1	u	-12%	-122*	4	22%
O=C(N/N=C/c1ccncc1)c1cc([N+](=O)[O-])cc([N+](=O)[O-])c1	1%	-11%	9	-1	-33%
CCOc1ccccc1N1CCN(C(=O)c2ccc(NS(=O)(=O)c3ccc4[nH]c(=O)[nH]c4c3)cc2)CC1	13%	x	-1	x	x
CCOc1cc(C(=O)OCC(=O)c2c[nH]c3ccccc23)ccc1OCC(=O)N1CCOCC1	u	-5%	0	0	u
O=C(CCCN1C(=O)/C(=C/c2ccccc2Cl)SC1=S)NNC(=O)c1ccc(Cl)cc1Cl	-19%	4.5µM*	10	2	0.22µM*
CN(C)c1ncc2nc(CCc3ccccc3)c(=O)n(C[C@H]3CCCO3)c2n1	x	13%	x	-3	u
CC(CC(F)(F)F)N1CCC(n2nccc2NC(=O)CCCc2ccccc2)CC1 (stereo not drawn)	-5%	-14%	2	0	-15%
O=c1cc(-c2cc3ccccc3oc2=O)c2ccc(O)cc2o1	x	-14%	x	7	u
CCN(CC)C(=O)[C@H]1CC(CC(=O)NCCC2=CCCCC2)C(=O)N2CCc3c([nH]c4ccc(OC)cc34)[C@]12C (stereo partly drawn)	-8%	x	-5	x	x
Oc1ccc(Cl)cc1C1=NNC(c2cc(Br)cc3c2OCOC3)C1 (stereo not drawn)	u	u	-18	-1	7.9µM*
O=C(c1ccc(F)cc1)C(CN1CCOCC1)c1ccccc1 (stereo not drawn)	u	11µM*	-10	1	5.6µM*
CN(C)S(=O)(=O)c1cccc(NC(=O)c2cccc(N3C(=O)CCC3=O)c2)c1	u	x	23	x	x
O=C(NC(=S)Nc1ccc(N2CCCC2)cc1)c1ccccc1[N+](=O)[O-]	11%	5µM*	-13	-2	4µM*
COc1ccccc1C(=O)NCCC(=O)Nc1ccc(OC(F)(F)F)cc1	1%	-11%	-95*	-2	-2%
CC(=O)Nc1ccc(Nc2nnc(-c3ccc(C)c(S(=O)(=O)NCC4CCCO4)c3)c3ccccc23)cc1 (stereo not drawn)	21µM*	4%	-4	1	33%
CC1CCCCN1c1nc(-c2ccncc2)nc2ccccc12 (stereo not drawn)	-35%	-19%	42	1	11µM*
Cc1cc(C(=O)CCl)c(C)n1-c1cccc([N+](=O)[O-])c1	4%	u	-11	3	8.9µM*
CCCCCCC(=O)N1C/C=C\C(c2ccc(OC)cc2)N(Cc2ccc(F)cc2)C(=O)C1Cc1ccccc1 (stereo not drawn)	x	u	x	1	-40%
SMILES	ELG1 DNA repair	Gal4-VP16 FLuc	TSHR antagonist	FBPA coupling cs	RORg inh
COc1cccc(C(=O)Nc2cc(NC(=O)c3cccs3)ccc2C)c1OC	16µM*	-5%	5	-3	16%
CC1(C)NC(=O)N(CC(=O)N2CCN(c3ccc([N+](=O)[O-])cc3)CC2)C1=O	-6%	x	-3	x	x
COc1cc(CN2CCN(C(=O)c3ccccc3F)CC2)cc(OC)c1OC	u	3%	10	0	-5%
COc1cc(CCN2C(=O)c3cccc4cccc(c34)C2=O)c(S(=O)(=O)NCCO)cc1OC	4.6µM*	-6%	0	3	u
N#CC1(NC(=O)CSc2n[nH]c(-c3ccccc3)n2)CCCCC1	2%	x	6	x	x
COC(=O)c1c(NC(=O)/C=C/C(=O)O)sc(C)c1-c1ccc(C)cc1	-11%	-10%[10 µM]	-25	14	u
Cn1cnc([N+](=O)[O-])c1Oc1cccc(O)c1	6%	13µM*	12	2	-30%
COC(=O)C1=C(N)OC2=C(C(=O)CCC2)C1c1cccs1 (stereo not drawn)	0%	26%	1	-15	-21%
CCC(C)(C)C1CCc2c(sc(N)c2C(N)=O)C1 (stereo not drawn)	-20%	u	2	-1	u
Cc1cc(-c2nnc(CCC(=O)NCCc3ccccc3F)o2)no1	15%	1%	0	2	25%
NS(=O)(=O)c1ccc(CCN2C(=O)CCC2=O)cc1	-6%	-5%	7	4	26%
COc1ccc(-c2nn(-c3ccccc3)cc2C(=O)N(C)CC(=O)Nc2cccc(F)c2)cc1	u	x	25	x	x
O=C1Cc2ccccc2C(c2ccc(Cl)cc2)N1 (stereo not drawn)	-18%	3%	2	-1	1%
O=[N+]([O-])c1ccc(/C=N/NC(=S)Nc2ccccc2C(F)(F)F)o1	10%	u	2	1	11µM*
O=C(CN1CCN(C(=O)c2ccccc2)CC1)Nc1ccc(Cl)cc1F	-2%	-3%	-79*	0	-2%
COc1ccc(NC(=O)c2n[nH]c(=O)c3ccccc23)cc1S(=O)(=O)N1CCCCC1	23µM*	-22%	-4	-1	33%
COC(=O)/C=C1\S/C(=N/N=C/c2ccccc2)NC1=O	20%	u	-25	8	u
NC(=O)c1cc(Br)cc2c3c([nH]c12)CCCC3	-16%	18µM*	10	-4	-12%
CCc1ccc(-c2nc3ccc(Br)cc3c(C(=O)O)c2C)s1	27%	-9%	-7	1	6%
Cc1nn(CCC(=O)NNC(=S)NCC(C)C)c(C)c1Br	-7%	1.4µM*	-9	1	0.71µM*
CC(=O)CSc1cc(-c2ccccc2)nc2ncnn12	23%	16µM*	-6	1	2.5µM*
CC1CCCN(c2ccc(C(=O)Nc3cccnc3)cc2[N+](=O)[O-])C1 (stereo not drawn)	15µM*	-10%	-11	-1	u
CC(C(=O)Nc1nccs1)N1C(=O)c2ccccc2S1(=O)=O (stereo not drawn)	0%	x	3	x	x
